Results filed as inconclusive are left out. Activity calls are given as the source filed them. Unless noted, the call rests on the fitted dose curve; in most records, active means well fitted curve in the direction sought with a large enough effect in the repeat runs; inconclusive means weak or mixed curves; inactive means no such curve, though single readings can be large; an effect the other way counts as inactive or inconclusive.
How the values were obtained:
[1] = molecular target: Acetylcholinesterase (Homo sapiens) (UniProt P22303); experiment: Acetylcholinesterase (AChE) small molecule antagonists: enzyme-based qHTS assay (AID 1347397; calls by dose curve; further: nearly all actives have a fitted effect of over 55% in size); details: Potency: AChE enzyme activity inhibition
Acetylcholinesterase (Homo sapiens), sequence (P22303 whole entry, looked up): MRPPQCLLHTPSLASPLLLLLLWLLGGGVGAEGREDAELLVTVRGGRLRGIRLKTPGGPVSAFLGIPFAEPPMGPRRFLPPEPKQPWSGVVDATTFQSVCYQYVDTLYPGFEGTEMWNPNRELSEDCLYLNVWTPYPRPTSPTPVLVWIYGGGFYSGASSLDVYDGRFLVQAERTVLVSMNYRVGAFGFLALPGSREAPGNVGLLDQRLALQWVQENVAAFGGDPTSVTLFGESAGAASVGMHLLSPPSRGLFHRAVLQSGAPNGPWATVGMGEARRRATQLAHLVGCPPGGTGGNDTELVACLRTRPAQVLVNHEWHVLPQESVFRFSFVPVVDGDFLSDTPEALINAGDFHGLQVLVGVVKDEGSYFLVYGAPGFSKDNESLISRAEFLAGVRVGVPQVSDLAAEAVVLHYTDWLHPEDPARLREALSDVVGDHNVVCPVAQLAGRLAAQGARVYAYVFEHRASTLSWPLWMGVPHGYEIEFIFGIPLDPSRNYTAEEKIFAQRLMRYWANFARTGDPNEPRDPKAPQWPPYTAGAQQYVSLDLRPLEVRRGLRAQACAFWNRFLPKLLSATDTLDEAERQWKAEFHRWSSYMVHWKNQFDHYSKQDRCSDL
How it was run: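 Absorbance-based detection of thiocholine with DTNB served as the read-out. Recombinant human AChE was exposed to compound for 30 min at RT before a 10 min RT incubation with acetylthiocholine.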

[2] = molecular target: Acetylcholinesterase (Homo sapiens) (UniProt P22303); experiment: Acetylcholinesterase (AChE) small molecule antagonists: fluorescence cell-based qHTS assay (AID 1347398; calls by dose curve; further: nearly all actives have a fitted effect of over 50% in size); details: Potency: AChE activity
How it was run: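 Fluorimetric cell-based assay: intact SH-SY5Y cells, 30 min compound preincubation at 37 C, acetylthiocholine substrate with thiol probe Thiolite Green, 40 min RT development, fluorescence 490/520 nm.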

[3] = molecular target: Acetylcholinesterase (Homo sapiens) (UniProt P22303); experiment: Acetylcholinesterase (AChE) small molecule antagonists: enzyme-based qHTS assay with human liver microsomes (AID 1347399; calls by dose curve; further: nearly all actives have a fitted effect of over 60% in size); details: Potency: qHTS inhibition
How it was run: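 Recombinant human AChE (50 mU/mL in the enzyme mix) and human liver microsomes (0.25 mg/mL final) were preincubated with compound and NADPH (0.25 mg/mL final) for 30 min at 37 C. Acetylthiocholine/DTNB was then added; thiocholine was read colorimetrically after 10 min at room temperature.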

[4] = molecular target: Cytochrome P450 2C19 (Homo sapiens) (UniProt P33261); experiment: Cytochrome P450 Family 2 Subfamily C Member 19 (CYP2C19) small molecule antagonists: luciferase reporter qHTS assay (AID 1671197); further: nearly all actives have a fitted effect of over 65% in size; on activity change, negative = inhibition: series mostly up to about 120 µM
Cytochrome P450 2C19 (Homo sapiens), sequence (P33261 whole entry, looked up): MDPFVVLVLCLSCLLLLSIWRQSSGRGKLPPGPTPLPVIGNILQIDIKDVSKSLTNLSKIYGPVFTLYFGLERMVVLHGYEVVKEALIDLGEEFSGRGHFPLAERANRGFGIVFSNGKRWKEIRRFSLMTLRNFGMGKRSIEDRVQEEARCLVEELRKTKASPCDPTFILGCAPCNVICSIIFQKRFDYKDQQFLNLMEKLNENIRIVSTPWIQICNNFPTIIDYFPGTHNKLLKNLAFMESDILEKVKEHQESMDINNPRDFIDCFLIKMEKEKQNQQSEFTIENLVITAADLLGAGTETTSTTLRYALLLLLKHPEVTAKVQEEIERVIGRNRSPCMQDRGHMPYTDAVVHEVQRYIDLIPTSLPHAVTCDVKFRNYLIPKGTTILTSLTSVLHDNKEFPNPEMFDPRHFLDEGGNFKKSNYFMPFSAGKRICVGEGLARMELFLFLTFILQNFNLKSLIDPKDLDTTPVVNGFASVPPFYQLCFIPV
How it was run: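 CYP2C19 P450-Glo, 1536-well qHTS. Cpd + enzyme/proluciferin substrate 10 min RT; + NADPH regen, 37C 1 h; stop with luciferin detection reagent, 20 min RT, luminescence (RLU). Pos ctrl ketoconazole.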

[5] = molecular target: Cytochrome P450 2C9 (Homo sapiens) (UniProt P11712); experiment: Cytochrome P450 Family 2 Subfamily C Member 9 (CYP2C9) small molecule antagonists: luciferase reporter qHTS assay (AID 1671198); further: nearly all actives have a fitted effect of over 50% in size; on activity change, negative = inhibition: series mostly up to about 120 µM
Cytochrome P450 2C9 (Homo sapiens), sequence (P11712 whole entry, looked up): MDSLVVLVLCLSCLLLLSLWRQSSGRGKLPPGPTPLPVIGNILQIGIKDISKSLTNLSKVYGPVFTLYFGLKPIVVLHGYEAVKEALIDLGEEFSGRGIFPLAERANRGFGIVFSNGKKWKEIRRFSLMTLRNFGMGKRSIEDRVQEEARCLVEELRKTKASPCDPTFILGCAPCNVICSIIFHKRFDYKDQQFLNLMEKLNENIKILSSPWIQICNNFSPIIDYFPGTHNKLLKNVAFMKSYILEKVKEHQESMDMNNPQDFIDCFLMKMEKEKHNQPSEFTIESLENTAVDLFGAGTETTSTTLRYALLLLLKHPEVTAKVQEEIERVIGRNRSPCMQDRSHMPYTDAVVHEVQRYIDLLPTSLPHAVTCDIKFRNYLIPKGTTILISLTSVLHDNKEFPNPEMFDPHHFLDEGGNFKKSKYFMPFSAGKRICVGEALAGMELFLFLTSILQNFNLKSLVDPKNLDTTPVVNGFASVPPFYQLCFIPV
How it was run: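 Enzyme-substrate mix preincubated with compound 10 min at room temperature; reaction started with NADPH regeneration solution, 1 h 37C. Luminescent luciferin product read after 20 min detection reagent.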

[6] = molecular target: Cytochrome P450 1A2 (Homo sapiens) (UniProt P05177); experiment: Cytochrome P450 Family 1 Subfamily A Member 2 (CYP1A2) small molecule antagonists: luciferase reporter qHTS assay (AID 1671199); further: nearly all actives have a fitted effect of over 50% in size; on activity change, negative = inhibition: series mostly up to about 120 µM
Cytochrome P450 1A2 (Homo sapiens), sequence (P05177 whole entry, looked up): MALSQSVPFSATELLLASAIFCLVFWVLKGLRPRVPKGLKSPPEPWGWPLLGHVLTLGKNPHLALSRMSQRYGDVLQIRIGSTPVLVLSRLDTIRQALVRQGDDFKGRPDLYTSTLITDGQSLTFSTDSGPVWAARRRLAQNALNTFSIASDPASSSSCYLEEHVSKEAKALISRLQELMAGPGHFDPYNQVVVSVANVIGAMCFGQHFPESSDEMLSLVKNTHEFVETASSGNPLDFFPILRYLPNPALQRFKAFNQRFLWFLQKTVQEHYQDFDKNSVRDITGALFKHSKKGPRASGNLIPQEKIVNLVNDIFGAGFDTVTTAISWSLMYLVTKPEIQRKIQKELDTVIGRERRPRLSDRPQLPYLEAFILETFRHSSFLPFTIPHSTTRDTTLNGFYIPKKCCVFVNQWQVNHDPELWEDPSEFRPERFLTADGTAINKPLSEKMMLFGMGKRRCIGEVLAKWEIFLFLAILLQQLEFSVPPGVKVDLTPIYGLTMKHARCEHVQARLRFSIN
How it was run: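 CYP1A2 turnover of a luminogenic substrate was quantified after 1 h with NADPH regeneration at room temperature. Furafylline served as positive control.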

[7] = molecular target: Voltage-gated inwardly rectifying potassium channel KCNH2 (Homo sapiens) (UniProt Q12809); experiment: Human Ether-a-go-go-Related Gene (hERG) channel small molecule antagonists: fluorescence cell-based qHTS assay (AID 1671200); further: nearly all actives have a fitted effect of over 50% in size;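 on activity change, negative = inhibition: hERG-expressing U2OS cells given a thallium stimulus after FluxOR II dye loading; series mostly up to about 77 µM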
Voltage-gated inwardly rectifying potassium channel KCNH2 (Homo sapiens), sequence (Q12809 whole entry, looked up): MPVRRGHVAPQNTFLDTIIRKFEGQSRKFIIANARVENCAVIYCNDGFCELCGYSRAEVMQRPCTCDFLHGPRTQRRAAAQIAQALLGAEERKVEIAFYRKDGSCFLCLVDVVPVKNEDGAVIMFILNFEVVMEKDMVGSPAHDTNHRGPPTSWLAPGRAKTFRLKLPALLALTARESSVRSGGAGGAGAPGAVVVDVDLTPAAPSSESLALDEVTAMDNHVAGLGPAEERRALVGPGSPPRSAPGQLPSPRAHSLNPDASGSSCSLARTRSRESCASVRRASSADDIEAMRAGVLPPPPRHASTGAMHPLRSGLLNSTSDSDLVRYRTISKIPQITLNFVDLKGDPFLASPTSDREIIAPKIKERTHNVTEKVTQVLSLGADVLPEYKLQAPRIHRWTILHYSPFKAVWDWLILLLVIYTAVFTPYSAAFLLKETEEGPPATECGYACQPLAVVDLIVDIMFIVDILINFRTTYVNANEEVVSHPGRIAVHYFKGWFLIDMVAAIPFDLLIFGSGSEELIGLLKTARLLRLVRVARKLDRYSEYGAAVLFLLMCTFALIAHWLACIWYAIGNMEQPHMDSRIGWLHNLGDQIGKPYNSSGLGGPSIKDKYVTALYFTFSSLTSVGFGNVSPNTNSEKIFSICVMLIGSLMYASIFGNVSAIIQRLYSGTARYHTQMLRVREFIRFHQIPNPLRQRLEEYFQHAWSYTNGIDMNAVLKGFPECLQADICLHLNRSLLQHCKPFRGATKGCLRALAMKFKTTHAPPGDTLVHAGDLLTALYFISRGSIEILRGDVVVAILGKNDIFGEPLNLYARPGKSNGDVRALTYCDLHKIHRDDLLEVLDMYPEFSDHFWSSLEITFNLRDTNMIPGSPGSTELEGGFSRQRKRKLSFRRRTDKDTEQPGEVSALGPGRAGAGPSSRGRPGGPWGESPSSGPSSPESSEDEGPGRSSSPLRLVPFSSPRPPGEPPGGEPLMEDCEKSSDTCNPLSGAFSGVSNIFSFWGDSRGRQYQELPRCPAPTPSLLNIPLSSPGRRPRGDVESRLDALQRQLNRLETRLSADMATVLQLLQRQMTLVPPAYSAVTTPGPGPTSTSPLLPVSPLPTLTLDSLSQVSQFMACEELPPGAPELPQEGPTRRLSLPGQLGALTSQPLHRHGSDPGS
How it was run: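 Measured: Tl+ flux via fluorescence (480/540 nm) in hERG-expressing U2OS cells after 1 h dye loading at room temperature.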

[8] = molecular target: Cytochrome P450 3A4 (Homo sapiens) (UniProt P08684); experiment: Cytochrome P450 Family 3 Subfamily A Member 4 (CYP3A4) small molecule antagonists: luciferase reporter qHTS assay (AID 1671201); further: nearly all actives have a fitted effect of over 50% in size; on activity change, negative = inhibition: series mostly up to about 120 µM
Cytochrome P450 3A4 (Homo sapiens), sequence (P08684 whole entry, looked up): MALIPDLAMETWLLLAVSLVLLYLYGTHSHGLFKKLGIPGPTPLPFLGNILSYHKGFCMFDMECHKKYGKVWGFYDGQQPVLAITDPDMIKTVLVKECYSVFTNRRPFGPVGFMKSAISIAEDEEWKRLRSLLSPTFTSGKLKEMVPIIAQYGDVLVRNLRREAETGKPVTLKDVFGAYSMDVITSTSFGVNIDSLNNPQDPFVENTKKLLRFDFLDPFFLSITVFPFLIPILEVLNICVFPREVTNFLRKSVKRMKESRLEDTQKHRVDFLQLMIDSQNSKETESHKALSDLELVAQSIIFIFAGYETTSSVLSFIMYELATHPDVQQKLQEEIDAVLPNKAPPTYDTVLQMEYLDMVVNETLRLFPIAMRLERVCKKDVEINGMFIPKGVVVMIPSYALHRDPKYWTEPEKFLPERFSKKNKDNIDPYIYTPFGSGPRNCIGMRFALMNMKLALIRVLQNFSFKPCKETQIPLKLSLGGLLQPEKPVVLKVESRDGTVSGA
How it was run: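 Setup: enzyme-substrate mix, compound pin transfer, 10 min RT. Reaction: NADPH regeneration solution, 1 h RT. Readout: detection reagent stops turnover, luminescence measured after 20 min, expressed in relative luminescence units.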

[9] = molecular target: Cytochrome P450 2D6 (Homo sapiens) (UniProt P10635); experiment: Cytochrome P450 Family 2 Subfamily D Member 6 (CYP2D6) small molecule antagonists: luciferase reporter qHTS assay (AID 1671196); further: nearly all actives have a fitted effect of over 50% in size; on activity change, negative = inhibition: series mostly up to about 120 µM
Cytochrome P450 2D6 (Homo sapiens), sequence (P10635 whole entry, looked up): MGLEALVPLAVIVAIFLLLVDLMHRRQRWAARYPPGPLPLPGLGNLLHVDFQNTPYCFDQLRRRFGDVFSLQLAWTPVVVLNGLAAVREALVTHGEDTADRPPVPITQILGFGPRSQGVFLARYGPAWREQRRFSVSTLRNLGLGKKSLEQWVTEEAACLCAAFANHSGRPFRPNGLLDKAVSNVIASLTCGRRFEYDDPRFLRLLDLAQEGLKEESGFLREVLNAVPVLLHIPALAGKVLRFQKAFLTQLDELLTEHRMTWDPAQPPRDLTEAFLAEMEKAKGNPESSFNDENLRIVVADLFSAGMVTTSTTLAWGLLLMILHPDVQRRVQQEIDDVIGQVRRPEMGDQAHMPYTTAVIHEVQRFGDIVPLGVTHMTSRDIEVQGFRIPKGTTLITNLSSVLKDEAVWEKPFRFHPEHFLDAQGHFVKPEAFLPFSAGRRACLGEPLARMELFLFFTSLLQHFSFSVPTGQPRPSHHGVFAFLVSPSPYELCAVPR
How it was run: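 Luminescence (RLU), read 20 min after detection reagent, indicated CYP2D6 conversion of proluciferin to luciferin during a 1 h NADPH-dependent reaction at room temperature.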
On the % scale 0 is the no-effect control and ±100 the full control effect; potency means the concentration at half of the fitted maximal effect.

O=C1c2ccccc2C(=O)c2ccccc21
active: Potency [6] 0.177 µM
inactive: activity change, negative = inhibition [1] -0.378% [at 23.6 µM] | activity change, negative = inhibition [2] 3.86% [at 23.8 µM] | activity change, negative = inhibition [3] -1.34% [at 23.6 µM] | activity change, negative = inhibition [4] 10.7% [at 23.6 µM] | activity change, negative = inhibition [5] 2.12% [at 23.6 µM] | activity change, negative = inhibition [7] 3.3% [at 15.8 µM] | activity change, negative = inhibition [8] 15.9% [at 23.6 µM]

C=CCC1=C(C)[C@@H](OC(=O)[C@@H]2[C@@H](C=C(C)C)C2(C)C)CC1=O
inactive: Potency [1] | Potency [2] | Potency [3]
active: Potency [4] 6.33 µM | Potency [5] 12.6 µM | Potency [6] 28.3 µM

O=P(O)(Oc1ccccc1)Oc1ccccc1
inactive: Potency [1] | Potency [2] | Potency [3] | Potency [9] | Potency [6] | Potency [7] | Potency [8]
active: Potency [5] 39.9 µM

ClC(Br)Br
inactive: Potency [1] | Potency [2] | Potency [3] | Potency [9] | Potency [5] | Potency [6] | Potency [7] | Potency [8]

CC(C(O)c1ccccc1)N(C)C/C=C/c1ccccc1 (centres undefined)
inactive: Potency [1] | Potency [2] | Potency [3] | Potency [8]
active: Potency [9] 0.0871 µM | Potency [7] 10.7 µM

CCOC(=O)/C=C(C)/C=C/C[C@@H](C)CCCC(C)C
active: Potency [4] 28.3 µM | Potency [5] 15.9 µM
inactive: Potency [1] | Potency [2] | Potency [3]

CN1CCN(C(=O)O[C@H]2c3nccnc3C(=O)N2c2ccc(Cl)cn2)CC1
inactive: Potency [1] | Potency [2] | Potency [3] | Potency [9] | Potency [7] | Potency [8]
active: Potency [6] 27.5 µM

NC(=O)c1cc([N+](=O)[O-])cc([N+](=O)[O-])c1
inactive: Potency [1] | Potency [2] | Potency [3] | Potency [4] | Potency [5] | Potency [6] | Potency [7] | Potency [8]

CCCSP(=S)(OCC)Oc1ccc(Cl)cc1Cl (centres undefined)
inactive: Potency [1] | Potency [2] | Potency [3] | Potency [7]
active: Potency [4] 2.24 µM | Potency [5] 2 µM | Potency [6] 11.2 µM | Potency [8] 2.83 µM

C(CCOCC1CO1)COCC1CO1 (centres undefined)
inactive: Potency [1] | Potency [2] | Potency [3] | Potency [9] | Potency [5] | Potency [6] | Potency [7] | Potency [8]

CN1C(=S)CN=C(c2ccccc2)c2cc(Cl)ccc21
inactive: Potency [1] | Potency [2] | Potency [3] | Potency [9] | Potency [7]

ClCCCN1CCN(c2cccc(Cl)c2)CC1
active: Potency [9] 0.977 µM | Potency [6] 15.5 µM | Potency [7] 10.7 µM
inactive: Potency [1] | Potency [2] | Potency [3] | Potency [8]

Cc1nc(N)nc(N)n1
inactive: Potency [1] | Potency [2] | Potency [3] | Potency [9] | Potency [5] | Potency [6] | Potency [8]

CC1(C)C(=O)NC(=O)NC1=O
active: Potency [6] 35.6 µM
inactive: Potency [1] | Potency [2] | Potency [3] | Potency [9] | Potency [8]

CCCCP(CCCC)CCCC
inactive: Potency [1] | Potency [2] | Potency [3] | Potency [8]
active: Potency [9] 35.6 µM

COc1cc(OC)nc(NC(=O)NS(=O)(=O)c2ncccc2OCC(F)(F)F)n1
inactive: Potency [1] | Potency [2] | Potency [3] | Potency [9] | Potency [7] | Potency [8]

Cc1ncc(CNC(=O)N(CCCl)N=O)c(N)n1
inactive: Potency [1] | Potency [2] | Potency [3] | Potency [9] | Potency [7] | Potency [8]

O=[N+]([O-])c1ccc(CBr)cc1
inactive: Potency [1] | Potency [2] | Potency [3] | Potency [9] | Potency [7] | Potency [8]

O=c1oc2ccccc2c(O)c1C1CCCc2ccccc21 (centres undefined)
inactive: Potency [1] | Potency [2] | Potency [3] | Potency [9] | Potency [6] | Potency [7]
active: Potency [5] 3.99 µM | Potency [8] 31.7 µM

Cc1cnc[nH]1
active: Potency [9] 34.2 µM
inactive: Potency [1] | Potency [2] | Potency [3] | Potency [7]

OCCSCSCCO
inactive: Potency [1] | Potency [2] | Potency [3] | Potency [9] | Potency [6] | Potency [7] | Potency [8]

CC(C)(C)NCC(O)c1cc(Cl)c(N)c(Cl)c1 (centres undefined)
inactive: Potency [1] | Potency [2] | Potency [3] | Potency [4] | Potency [5] | Potency [6] | Potency [7] | Potency [8]

NC(=S)C(N)=S
inactive: Potency [1] | Potency [2] | Potency [3] | Potency [7]
active: Potency [9] 71 µM

CCOP(=S)(Oc1cnc(C(C)(C)C)nc1)OC(C)C (centres undefined)
active: Potency [1] 63.3 µM | Potency [2] 39.9 µM | Potency [3] 10 µM | Potency [9] 35.6 µM | Potency [5] 1.59 µM | Potency [6] 22.4 µM | Potency [8] 1.59 µM

CCC(C)(C)c1cc(-n2nc3ccccc3n2)c(O)c(C(C)(C)CC)c1
active: Potency [9] 25.6 µM | Potency [6] 36.1 µM
inactive: Potency [1] | Potency [2] | Potency [3] | Potency [7]

CCCCc1ccc(O)cc1
inactive: Potency [1] | Potency [2] | Potency [3] | Potency [9] | Potency [7] | Potency [8]

O=[N+]([O-])c1cccc(O)c1
inactive: Potency [1] | Potency [2] | Potency [3] | Potency [9] | Potency [5] | Potency [7] | Potency [8]

C1CCC(C2CCCCC2)CC1
inactive: Potency [1] | Potency [2] | Potency [3] | Potency [9] | Potency [5] | Potency [7] | Potency [8]

Clc1cccc(N2CCNCC2)c1
inactive: Potency [1] | Potency [2] | Potency [3] | Potency [4] | Potency [5] | Potency [7] | Potency [8]

C=C(C)CN(CC)c1c([N+](=O)[O-])cc(C(F)(F)F)cc1[N+](=O)[O-]
active: Potency [4] 28.3 µM | Potency [5] 31.7 µM | Potency [6] 31.7 µM
inactive: Potency [1] | Potency [2] | Potency [3] | Potency [8]

CCS(=O)(=O)C(C)(C)S(=O)(=O)CC
inactive: Potency [1] | Potency [2] | Potency [3] | Potency [4] | Potency [5] | Potency [6] | Potency [8]

C[C@@H]1CN(C2CCC(C#N)(c3ccc(F)cc3)CC2)CC[C@]1(C(=O)O)c1ccccc1 (some centres undefined)
inactive: Potency [1] | Potency [2] | Potency [3] | Potency [4] | Potency [5] | Potency [6] | Potency [8]

CCCCOC(=O)[C@@H](C)Oc1ccc(Oc2ccc(C#N)cc2F)cc1
inactive: Potency [1] | Potency [2] | Potency [3] | Potency [8]
active: Potency [4] 19.9 µM | Potency [5] 7.92 µM | Potency [6] 31.5 µM | Potency [7] 4.34 µM

COC(C)(C)C
inactive: Potency [1] | Potency [2] | Potency [3] | Potency [4] | Potency [5] | Potency [7] | Potency [8]

COC(=O)C1=CCCN(C)C1
inactive: Potency [1] | Potency [2] | Potency [3] | Potency [4] | Potency [5] | Potency [6] | Potency [8]

c1cc2c(c(N3CCNCC3)c1)OCCO2
inactive: Potency [1] | Potency [2] | Potency [3] | Potency [4] | Potency [5] | Potency [6] | Potency [7] | Potency [8]
